Compounds with a hit are over-represented: about 3% of the library has one in this group of screens.
PP5 primary: blocks human protein phosphatase 5 activity | inhibition, % at 6.7 µM | hit rate 0.18% among 320,000 | purified PP5c, OMFP substrate fluorescence;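 active = inhibition above the campaign's mean inhibition across all tested compounds plus 3 SD, cut at about 9.5% in these data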;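 also: 0% = DMSO only and 100% = 100 µM cantharidin control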
Target sequence (P53041 whole entry, looked up): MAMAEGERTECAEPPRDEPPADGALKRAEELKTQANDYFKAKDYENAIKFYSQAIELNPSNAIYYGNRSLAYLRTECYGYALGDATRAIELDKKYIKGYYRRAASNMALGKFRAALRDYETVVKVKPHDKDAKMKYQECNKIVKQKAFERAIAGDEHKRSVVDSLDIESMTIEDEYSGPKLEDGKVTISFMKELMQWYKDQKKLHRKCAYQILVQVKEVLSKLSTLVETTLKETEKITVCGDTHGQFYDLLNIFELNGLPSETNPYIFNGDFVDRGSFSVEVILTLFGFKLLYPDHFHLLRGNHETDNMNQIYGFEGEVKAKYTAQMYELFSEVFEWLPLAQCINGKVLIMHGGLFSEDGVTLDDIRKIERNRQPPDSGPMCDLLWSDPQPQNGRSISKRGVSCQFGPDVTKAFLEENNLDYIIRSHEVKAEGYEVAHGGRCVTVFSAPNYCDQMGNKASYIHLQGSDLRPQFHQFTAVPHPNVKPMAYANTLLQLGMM
PAFAH2 FP inh: PAFAH2 (human) inhibition. Q99487. inhibition, % at 3.39 µM. hit rate 0.99% among 340,000. AID 492956. recombinant PAFAH2, FP-rhodamine activity probe, fluorescence polarization;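 active = inhibition above the mean over all tested compounds plus 3 SD, cut at about 30% in these data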;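 also: inhibitors block probe labeling of enzyme so polarization drops; 0% = enzyme with DMSO and 100% = wells lacking PAFAH2 protein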
Fh CTSL1 inh: counter-screen for PFM18AAP inhibitors: inhibitors of F. hepatica cathepsin L1. recombinant F. hepatica cathepsin L1, Z-Leu-Arg-MCA fluorescence. inhibition, % at 5.96 µM. hit rate 0.49% among 300,000. AID 1906;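 active = inhibition above the mean of all tested compounds plus 3 SD, set per screening campaign, cut at about 17% in these data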;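 also: 0% = plate median of test compound wells and 100% = 1 µM Z-Phe-Ala-diazomethylketone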
PAFAH1B2 FP inh: inhibitors of human PAFAH1B2; P68402; recombinant PAFAH1B2, FP-rhodamine activity probe, fluorescence polarization; inhibition, % at 3.39 µM; hit rate 1.2% among 340,000;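 active = inhibition above the mean of all tested compounds plus 3 SD, cut at about 24% in these data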;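 also: 0% = enzyme with DMSO and 100% = wells lacking PAFAH1B2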
pPAFAH inh: pPAFAH (human) enzyme inhibition; hit rate 1.5% among 330,000; inhibition, % at 3.39 µM; recombinant pPAFAH, FP-rhodamine probe fluorescence polarization; Q13093;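 active = inhibition above the mean inhibition across the screen plus 3 SD, cut at about 25% in these data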;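 also: inhibitors block binding of the rhodamine activity-based probe so polarization drops; 0% = enzyme with DMSO and 100% = wells lacking pPAFAH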
PAFAH1B3 inh: PAFAH1B3 (human) inhibition; hit rate 0.28% among 340,000; inhibition, % at 3.39 µM; recombinant PAFAH1B3, FP-rhodamine probe, fluorescence polarization; Q15102;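 active = inhibition above the screen-wide average of all tested compounds plus 3 SD, cut at about 25% in these data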;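 also: 0% = enzyme with DMSO only and 100% = wells lacking PAFAH1B3 protein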
* marks the source's active call; other numbers are inactive results; . = no result shown.

SMILES	PP5 primary	PAFAH2 FP inh	Fh CTSL1 inh	PAFAH1B2 FP inh	pPAFAH inh	PAFAH1B3 inh
CCOC(=O)c1c(NC(=O)CSc2nnc(C)c(=O)[nH]2)sc(C)c1-c1ccc(C)cc1	1.0	-1.3	-2.2	3.1	29.1*	-1.2
CCN(CC)c1cc(Cl)c2nonc2c1N	0.2	-1.6	0.0	2.8	1.9	2.9
CCc1ccc(NC(=O)CSc2nc(CSc3ccc(C)cc3)cc(=O)[nH]2)cc1	2.0	2.1	-3.6	54.3*	26.9*	1.6
CCOc1ccc(N(CC(=O)NC2CCCCC2)C(=O)CCCC(=O)Nc2ccccn2)cc1	1.6	-8.2	2.6	5.0	5.4	6.2
CCN(CC(=O)NCc1ccc(F)cc1)CC(=O)Nc1cc(S(=O)(=O)N(C)C)ccc1C	-0.2	1.6	.	-2.7	28.7*	-2.4
O=C(CCNC(=O)c1ccc(Br)cc1)Nc1ccc(S(=O)(=O)Nc2ncccn2)cc1	-2.0	7.1	3.2	2.3	27.9*	4.8
CCn1cnc2cc(NCc3ccc(Cl)cc3)ccc21	3.7	-3.2	-3.9	32.4*	-1.0	3.0
CN(CC(=O)Nc1ccc(Cl)c(Cl)c1)C(=O)C12CC3CC(CC(C3)C1)C2	2.9	-10.2	-0.8	26.3*	0.8	6.2
Cc1ccccc1C(=O)Nc1ccnn1C1CCN(C(=O)c2cnsn2)CC1	1.4	-7.9	-0.8	5.5	4.7	4.2
COc1ccc(CN2CC(C(=O)N3CC(C)CC(C)C3)CC2=O)cc1 (configuration not stated)	2.0	1.3	-2.3	-1.7	4.2	-6.1
COc1ccc(-c2cc(C(F)F)n3ncc(C(=O)N4CCc5ccccc54)c3n2)cc1	6.2	-2.3	1.5	6.5	-1.1	8.1
O=C(CN1CCN(S(=O)(=O)c2ccc(Cl)cc2)CC1)Nc1ccc(F)cc1F	5.3	-2.4	-6.6	28.2*	1.1	5.7
CS(=O)(=O)NCCSCc1ccccc1	-2.4	4.7	19.0*	1.0	-4.2	0.0
Cc1nc(SCc2nc3ccc([N+](=O)[O-])cc3[nH]2)c2oc3ccccc3c2n1	.	6.1	.	-2.6	-3.8	-3.5
Cc1ccc(S(=O)(=O)N2CCC(C(=O)OCCOc3ccccc3)CC2)cc1C	-0.3	8.9	2.9	3.6	28.1*	11.3
C(=N\c1nccs1)/c1c[nH]c2ccccc12	-1.4	2.2	1.4	2.4	7.5	6.9
CC1=NN(c2cccc(F)c2)C(=O)/C1=C/c1ccc(N(C)C)cc1	1.2	1.2	-4.9	-2.3	7.7	15.8
CCOC(=O)CC1=CCc2c1ccc(OC)c2OC	.	1.3	.	-2.0	.	2.8
COC(=O)c1cc(C(=O)OCC(=O)Nc2ccc(N3CCOCC3)cc2)cc([N+](=O)[O-])c1	.	10.2	.	4.3	2.0	3.6
C[C@H](CO)N1C[C@H](C)[C@@H](CN(C)S(=O)(=O)c2ccc(F)cc2)Oc2c(NC(=O)Nc3ccc(C(F)(F)F)cc3)cccc2C1=O	.	-30.1	.	24.3*	6.6	-24.2
Cc1cc(SCC(=O)N/N=C/c2ccc(O)c(O)c2)nc2ccccc12	-1.8	31.6*	-2.5	-2.0	27.5*	14.7
O=S(=O)(c1ccc(Cl)cc1)N1CCC2(CC1)CO2	3.4	-6.1	-0.3	27.9*	-1.8	11.5
N#CCCn1cc(/C=N/O)c(-c2ccccc2)n1	0.5	-2.9	-0.5	7.2	-1.4	6.5
Cc1nn(-c2ccccc2)c(C)c1NC(=O)COC(=O)c1ccc(Cl)c(N)c1	1.0	27.1	-4.3	3.3	27.9*	7.5
CN(C(=O)Cn1nc(C(=O)O)c2ccccc2c1=O)C1CCCCC1	.	4.2	.	-1.1	-1.1	5.0
SMILES	PP5 primary	PAFAH2 FP inh	Fh CTSL1 inh	PAFAH1B2 FP inh	pPAFAH inh	PAFAH1B3 inh
O=C(Nc1nnc(-c2ccc(F)cc2)o1)C1CCCN1S(=O)(=O)c1cccs1 (configuration not stated)	-0.7	5.6	-1.4	-0.3	2.9	8.0
O=C(CSc1n[nH]c(-c2cccnc2)n1)Nc1ccccc1C(F)(F)F	2.4	-3.1	1.8	-3.6	-3.6	-2.4
O=C(NCc1ccco1)C1CCCN1C(=O)Nc1ccc(Br)cc1 (configuration not stated)	.	-8.3	.	3.6	.	2.5
N/C(Cc1ccc([N+](=O)[O-])cc1)=N\OC(=O)Cc1ccccc1	2.1	8.5	-8.7	6.2	5.9	-5.4
COc1ccc(NC(=O)N(C)C[C@H]2Oc3c(NC(=O)Nc4ccc(C(F)(F)F)cc4)cccc3C(=O)N([C@H](C)CO)C[C@@H]2C)cc1	.	-2.9	.	35.5*	1.5	6.6
COc1ccc(NS(=O)(=O)c2cc(NC(=O)CCc3ccccc3)ccc2N2CCOCC2)cc1	.	-11.6	.	5.2	.	6.1
Cc1ccc(S(=O)(=O)CCC(=O)NCCN2C(=O)S/C(=C/c3ccc(F)cc3)C2=O)cc1	1.9	5.5	13.5	32.8*	5.2	4.4
S=c1[nH]nc(-c2ccccc2Cl)n1Cc1ccccc1	2.2	2.0	-1.4	27.1*	7.7	-2.2
Cc1ccc(S(=O)(=O)NC(=O)Nc2ccc(N(C)C)cc2)cc1	1.4	0.4	5.2	5.6	25.1*	6.6
O=C1OCCC1(c1ccccc1)c1ccccc1	.	1.5	.	4.2	.	-2.0
CC(C)(C)c1ccc(-n2ncc3c2CCCC3NC(=O)CCN2CCCCC2=O)cc1 (configuration not stated)	0.4	25.8	-1.8	2.3	64.0*	9.1
O=C(Nc1ccccc1NC(=O)c1ccccc1F)c1ccccc1F	.	-1.0	.	-0.9	.	2.0
O=C(CCNC(=O)c1ccco1)NCCN1C(=O)S/C(=C\c2ccc(F)cc2)C1=O	0.5	8.2	.	6.7	-2.1	7.1
CCCC(C)NC(=O)COC(=O)c1ccc2c(c1)C(=O)N(Cc1ccco1)C2=O (configuration not stated)	-0.2	-10.2	8.9	2.7	25.1*	6.4
COc1ccc(C)cc1NC(=O)C(OC(=O)CNC(=O)c1ccc(Oc2ccccc2)cc1)c1ccccc1 (configuration not stated)	1.9	-4.0	16.2	-5.5	3.8	-15.9
O=C(OCCCOC(=O)c1ccc([N+](=O)[O-])o1)c1ccc([N+](=O)[O-])o1	-3.4	6.3	22.6*	3.9	2.1	13.1
COc1ccc(/C=C/C(=O)OCC(=O)Nc2ccc(N3CCOCC3)cc2)cc1OC	2.3	15.8	-4.8	-0.5	7.7	8.9
COc1ccccc1N(CC(=O)NCCSCc1ccc(C)cc1)S(=O)(=O)c1ccccc1	0.6	1.0	3.6	26.8*	2.2	1.3
CCOC(=O)NNc1ccc2nonc2c1[N+](=O)[O-]	2.0	.	23.6*	.	19.0	.
Cc1ccccc1NS(=O)(=O)c1ccc(OCCNS(C)(=O)=O)cc1	0.0	0.3	-4.2	-5.9	31.9*	0.6
O=C(COC(=O)COc1ccc(Br)cc1)NCCC1=CCCCC1	1.9	-0.8	-11.3	29.9*	10.8	-4.7
Cc1cc(C)cc(S(=O)(=O)c2cn(C)c3cc(N4CCN(C)CC4)c(F)cc3c2=O)c1	-0.4	5.8	7.2	2.5	1.4	9.0
CCOC(=O)c1c(NC(=O)CSc2nnc(C)c(=O)[nH]2)sc2c1CCCC2	2.1	3.1	3.4	67.7*	26.8*	3.2
CCCCn1c(NC(=O)c2ccc(F)cc2)c(C#N)c2nc3ccccc3nc21	14.5*	.	-5.4	.	9.1	.
Cc1cc(C)cc(C(=O)OCC(=O)N2CCCCCC2)c1	1.4	0.5	.	4.9	0.4	6.2

Assay outcomes (PubChem)
